# According to PubChem BioAssay (NCATS):
# Records with an inconclusive call do not appear. Where a call stands in place of a potency, no number is given. Calls of active or inactive are those of the source. Unless noted, the call rests on the fitted dose curve; in most records, active means well fitted curve in the direction sought with a large enough effect; inconclusive means small, poorly fitted or top-dose-only effect, or another doubt; inactive means no such curve, though single readings can be large; an effect the other way counts as inactive or inconclusive.
# Key:
# [1] = target: Calcium and integrin-binding protein 1 (Homo sapiens) (UniProt Q99828); assay: Primary qHTS for Identification of Calcium Integrin Binding Protein 1 (CIB1) Competitor (AID 1508620);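 further: GST tagged CIB1 binding a fluorescein labelled alphaIIb integrin peptide tracer; top concentration of the series differs between compounds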
# In short: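 Fluorescence polarization competition: GST-tagged CIB1 (1 uM final) preincubated with compound 15 min at room temperature, then FITC-labelled alphaIIb peptide (100 nM final) added. After 15 min at room temperature, polarization read at Ex 480/Em 540.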
# [2] = target: Cytochrome P450 2D6 (Homo sapiens) (UniProt P10635); assay: Cytochrome P450 family 2 subfamily D member 6 (CYP2D6) small molecule antagonists: luciferase biochemical (cell-free) qHTS assay (AID 1645840; active means well fitted curve in the direction sought with a large enough effect in the repeat runs; an effect the other way counts as inactive or inconclusive; further: nearly all actives have a fitted effect of over 55% in size; further: potency means the concentration at half of the fitted maximal effect)
# In short: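 P450-Glo luminescent screen: recombinant CYP2D6 enzyme–proluciferin substrate mix preincubated with compound 10 min at room temperature, then NADPH regeneration added for 1 h at room temperature. Detection reagent added for 20 min; luciferin light read as relative luminescence units.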
# Calcium and integrin-binding protein 1 (Homo sapiens), sequence (Q99828 whole entry, looked up): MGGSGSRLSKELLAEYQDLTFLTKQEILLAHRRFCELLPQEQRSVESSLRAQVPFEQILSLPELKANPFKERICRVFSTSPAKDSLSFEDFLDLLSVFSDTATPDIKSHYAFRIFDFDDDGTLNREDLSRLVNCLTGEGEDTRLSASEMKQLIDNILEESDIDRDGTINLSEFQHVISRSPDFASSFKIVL
# Cytochrome P450 2D6 (Homo sapiens), sequence (P10635 whole entry, looked up): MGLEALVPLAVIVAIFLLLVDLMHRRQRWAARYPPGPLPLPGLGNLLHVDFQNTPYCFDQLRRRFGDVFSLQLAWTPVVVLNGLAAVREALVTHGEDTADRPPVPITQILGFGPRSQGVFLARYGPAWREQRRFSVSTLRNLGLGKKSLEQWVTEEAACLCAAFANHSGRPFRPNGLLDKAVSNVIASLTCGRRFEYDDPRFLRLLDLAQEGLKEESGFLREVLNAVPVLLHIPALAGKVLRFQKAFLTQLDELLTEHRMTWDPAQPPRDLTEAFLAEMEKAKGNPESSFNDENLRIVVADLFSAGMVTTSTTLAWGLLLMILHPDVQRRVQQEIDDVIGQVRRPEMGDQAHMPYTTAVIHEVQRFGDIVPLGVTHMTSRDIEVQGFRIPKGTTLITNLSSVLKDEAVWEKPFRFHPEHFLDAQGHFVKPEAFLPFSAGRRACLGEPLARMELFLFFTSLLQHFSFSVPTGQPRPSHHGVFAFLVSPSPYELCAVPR
SMILES,Potency [1],Potency [2]
O=C(Nc1ccc(-c2ccnc(Nc3ccc(N4CCOCC4)cc3)n2)cc1)C1CCCN1 (stereo unspecified),inactive,inactive
CCN1CCC[C@@H]1CNC(=O)c1ccc2c(c1)NC(=O)c1cccc(C)c1S2,inactive,–
C=CC(=O)Nc1cc(-n2c(=O)ccc3cnc4ccc(-c5ccc(NS(C)(=O)=O)cc5)cc4c32)ccc1C,inactive,inactive
C/C=C(\C)C(=O)O[C@H]1C=CC(=O)O[C@H]1/C=C/[C@@H](O)[C@H](C)O,inactive,–
COc1ccc(CCc2nc3c(C)c(-c4c(C)noc4C)c(C)cc3n2CCN2CCOCC2)cc1,inactive,–
COc1ccc2c(c1O[C@H]1CCNC1)CCC2,inactive,16.9 µM (active)
Cc1nc2cc(C(=O)NCc3ccccn3)nn2c(C)c1Cc1cccc(Cl)c1,inactive,–
C=C1CC2OC(=O)C(=C)C2C(O)/C=C(\C)CCC1O (stereo unspecified),inactive,–
Oc1cccc(C2NC(=S)Nc3cccc(F)c32)c1 (stereo unspecified),inactive,7.56 µM (active)
C[C@@H](Nc1ncnc2[nH]c(-c3ccc(O)cc3)cc12)c1ccccc1,inactive,1.34 µM (active)
Cc1nc(C#Cc2ccnc(Cl)c2)c(C)n1-c1ccc(F)cc1,inactive,19 µM (active)
CC(C)(CNC(=O)c1cccc(-c2noc(C(F)(F)F)n2)c1)c1coc(-c2ccccc2)n1,inactive,–
Cc1ccc(NC(=O)N2CCN(c3nc(N)nc4sc(-c5cccnc5)nc34)CC2)cc1,inactive,13.5 µM (active)
CC(=O)OC1C(O)CC2(C)C(CCC3(C)C2CC=C2C4C5(CCC(CO[C@@H]6O[C@H](CO)[C@@H](O)[C@H](O)[C@H]6O)(OC5=O)C4(C)O)C(O)CC23C)C1(C)C (stereo partly specified),inactive,–
